Measurements taken from PMC11062922 (Nature Chemical Biology, 2023).
Like-named read-outs stand apart in the source and are kept apart here.

Tested on: PRKD3
Conditions: read-out: apparent Kd, n = 1

Lestaurtinib
potency estimated from few doses (compound concentrations:100 nM and 1000 nM (sheet 'Lestaurtinib' of Supplementary Table 1),run:Lestaurtinib_02438_R1,Plate:MR008): 84.2 nM | potency estimated from few doses (compound concentrations:100 nM and 1000 nM (sheet 'Lestaurtinib' of Supplementary Table 1),run:Lestaurtinib_02438_R2,Plate:MR008): 51.6 nM | potency estimated from few doses (compound concentrations:100 nM and 1000 nM (sheet 'Lestaurtinib' of Supplementary Table 1),run:Lestaurtinib_02438_R3,Plate:MR008): 82.5 nM | potency estimated from few doses (compound concentrations:100 nM and 1000 nM (sheet 'Lestaurtinib' of Supplementary Table 1),run:Lestaurtinib_02443_R1,Plate:MR009): 91.7 nM | potency estimated from few doses (compound concentrations:100 nM and 1000 nM (sheet 'Lestaurtinib' of Supplementary Table 1),run:Lestaurtinib_02473_R1,Plate:MR010): 77.7 nM | potency estimated from few doses (compound concentrations:100 nM and 1000 nM (sheet 'Lestaurtinib' of Supplementary Table 1),run:Lestaurtinib_02473_R3,Plate:MR010): 79.7 nM | potency estimated from few doses (compound concentrations:100 nM and 1000 nM (sheet 'Lestaurtinib' of Supplementary Table 1),run:Lestaurtinib_02482_R1,Plate:MR011): 95.2 nM | potency estimated from few doses (compound concentrations:100 nM and 1000 nM (sheet 'Lestaurtinib' of Supplementary Table 1),run:Lestaurtinib_02482_R3,Plate:MR011): 132 nM | potency estimated from few doses (compound concentrations:100 nM and 1000 nM (sheet 'Lestaurtinib' of Supplementary Table 1),run:Lestaurtinib_02487_R1,Plate:MR012): 90.9 nM | potency estimated from few doses (compound concentrations:100 nM and 1000 nM (sheet 'Lestaurtinib' of Supplementary Table 1),run:Lestaurtinib_02487_R2,Plate:MR012): 84.9 nM | potency estimated from few doses (compound concentrations:100 nM and 1000 nM (sheet 'Lestaurtinib' of Supplementary Table 1),run:Lestaurtinib_02487_R3,Plate:MR012): 94.1 nM | potency estimated from few doses (compound concentrations:100 nM and 1000 nM (sheet 'Lestaurtinib' of Supplementary Table 1),run:Lestaurtinib_02496_R2,Plate:MR013): 79 nM | potency estimated from few doses (compound concentrations:100 nM and 1000 nM (sheet 'Lestaurtinib' of Supplementary Table 1),run:Lestaurtinib_02496_R3,Plate:MR013): 79.4 nM | potency estimated from few doses (compound concentrations:100 nM and 1000 nM (sheet 'Lestaurtinib' of Supplementary Table 1),run:Lestaurtinib_02566_R2,Plate:MR014): 57.7 nM | potency estimated from few doses (compound concentrations:100 nM and 1000 nM (sheet 'Lestaurtinib' of Supplementary Table 1),run:Lestaurtinib_02566_R3,Plate:MR014): 52.9 nM | potency estimated from few doses (compound concentrations:100 nM and 1000 nM (sheet 'Lestaurtinib' of Supplementary Table 1),run:Lestaurtinib_02572_R1,Plate:MR015): 45.9 nM | potency estimated from few doses (compound concentrations:100 nM and 1000 nM (sheet 'Lestaurtinib' of Supplementary Table 1),run:Lestaurtinib_02577_R1,Plate:MR016): 100 nM | potency estimated from few doses (compound concentrations:100 nM and 1000 nM (sheet 'Lestaurtinib' of Supplementary Table 1),run:Lestaurtinib_02577_R2,Plate:MR016): 87.6 nM | potency estimated from few doses (compound concentrations:100 nM and 1000 nM (sheet 'Lestaurtinib' of Supplementary Table 1),run:Lestaurtinib_02577_R3,Plate:MR016): 59.2 nM | potency estimated from few doses (compound concentrations:100 nM and 1000 nM (sheet 'Lestaurtinib' of Supplementary Table 1),run:Lestaurtinib_02584_R1,Plate:MR017): 95.1 nM | potency estimated from few doses (compound concentrations:100 nM and 1000 nM (sheet 'Lestaurtinib' of Supplementary Table 1),run:Lestaurtinib_02584_R2,Plate:MR017): 100 nM | potency estimated from few doses (compound concentrations:100 nM and 1000 nM (sheet 'Lestaurtinib' of Supplementary Table 1),run:Lestaurtinib_02584_R3,Plate:MR017): 113 nM | potency estimated from few doses (compound concentrations:100 nM and 1000 nM (sheet 'Lestaurtinib' of Supplementary Table 1),run:Lestaurtinib_02601_R2,Plate:MR018): 71.2 nM | potency estimated from few doses (compound concentrations:100 nM and 1000 nM (sheet 'Lestaurtinib' of Supplementary Table 1),run:Lestaurtinib_02601_R3,Plate:MR018): 77.1 nM | potency estimated from few doses (compound concentrations:100 nM and 1000 nM (sheet 'Lestaurtinib' of Supplementary Table 1),run:Lestaurtinib_02606_R1,Plate:MR019): 69.4 nM | potency estimated from few doses (compound concentrations:100 nM and 1000 nM (sheet 'Lestaurtinib' of Supplementary Table 1),run:Lestaurtinib_02606_R2,Plate:MR019): 130 nM | potency estimated from few doses (compound concentrations:100 nM and 1000 nM (sheet 'Lestaurtinib' of Supplementary Table 1),run:Lestaurtinib_02606_R3,Plate:MR019): 130 nM | potency estimated from few doses (compound concentrations:100 nM and 1000 nM (sheet 'Lestaurtinib' of Supplementary Table 1),run:Lestaurtinib_02624_R1,Plate:MR020): 67.4 nM | potency estimated from few doses (compound concentrations:100 nM and 1000 nM (sheet 'Lestaurtinib' of Supplementary Table 1),run:Lestaurtinib_02624_R2,Plate:MR020): 90.4 nM | potency estimated from few doses (compound concentrations:100 nM and 1000 nM (sheet 'Lestaurtinib' of Supplementary Table 1),run:Lestaurtinib_02624_R3,Plate:MR020): 79.8 nM | potency estimated from few doses (compound concentrations:100 nM and 1000 nM (sheet 'Lestaurtinib' of Supplementary Table 1),run:Lestaurtinib_02724_R1,Plate:MR021): 56.1 nM | potency estimated from few doses (compound concentrations:100 nM and 1000 nM (sheet 'Lestaurtinib' of Supplementary Table 1),run:Lestaurtinib_02724_R2,Plate:MR021): 71.1 nM | potency estimated from few doses (compound concentrations:100 nM and 1000 nM (sheet 'Lestaurtinib' of Supplementary Table 1),run:Lestaurtinib_02724_R3,Plate:MR021): 59.7 nM | potency estimated from few doses (compound concentrations:100 nM and 1000 nM (sheet 'Lestaurtinib' of Supplementary Table 1),run:Lestaurtinib_02741_R1,Plate:MR023): 88.2 nM | potency estimated from few doses (compound concentrations:100 nM and 1000 nM (sheet 'Lestaurtinib' of Supplementary Table 1),run:Lestaurtinib_02741_R2,Plate:MR023): 56.3 nM | potency estimated from few doses (compound concentrations:100 nM and 1000 nM (sheet 'Lestaurtinib' of Supplementary Table 1),run:Lestaurtinib_02741_R3,Plate:MR023): 88.4 nM | potency estimated from few doses (compound concentrations:100 nM and 1000 nM (sheet 'Lestaurtinib' of Supplementary Table 1),run:Lestaurtinib_02748_R1,Plate:MR024): 86 nM | potency estimated from few doses (compound concentrations:100 nM and 1000 nM (sheet 'Lestaurtinib' of Supplementary Table 1),run:Lestaurtinib_02748_R3,Plate:MR024): 98 nM | potency estimated from few doses (compound concentrations:100 nM and 1000 nM (sheet 'Lestaurtinib' of Supplementary Table 1),run:Lestaurtinib_02752_R1,Plate:MR025): 92.9 nM | potency estimated from few doses (compound concentrations:100 nM and 1000 nM (sheet 'Lestaurtinib' of Supplementary Table 1),run:Lestaurtinib_02752_R3,Plate:MR025): 99.3 nM | potency estimated from few doses (compound concentrations:100 nM and 1000 nM (sheet 'Lestaurtinib' of Supplementary Table 1),run:Lestaurtinib_02765_R3,Plate:MR026): 82.4 nM | potency estimated from few doses (compound concentrations:100 nM and 1000 nM (sheet 'Lestaurtinib' of Supplementary Table 1),run:Lestaurtinib_02766_R1,Plate:MR027): 99.2 nM
